HT1080 IDH1KD tx: kills HT-1080 cells with IDH1 knockdown; HT-1080 IDH1 knockdown viability, ATP luminescence, 48 h; Potency, µM (doses to about 46.1 µM), for the others: top-dose activity, negative = toxicity, usual class: cytotoxic; hit rate 2% among 360,000; AID 686971;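 note: 0% = DMSO wells and -100% = cell-free medium wells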
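Viability of IDH1-knockdown HT-1080 fibrosarcoma cells was assessed by CellTiter-Glo after 48 h at 37 °C with titrated compound; concentration-effect curves were classified by fit quality and response size.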
KB-3-1 tox: kills parental KB-3-1 adenocarcinoma cells | KB-3-1 viability, CellTiter-Glo ATP luminescence, 72 h | Potency, µM (top dose mostly 46.1 µM), most hits filed as cytotoxic | hit rate 1.4% among 400,000 | AID 1347075; note: % is set by controls: 0 for no effect and ±100 for the full control effect; nearly all actives have a fitted effect of over 60% in size
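Cytotoxicity measured as CellTiter-Glo luminescence after 72 h at 37 C. Compound titrations were pinned onto drug-naive KB-3-1 parental adenocarcinoma cells grown in DMEM with 10% FBS, and normalized data fitted to concentration-response curves.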
MCF10A rerep: DNA re-replication induction in MCF 10a cells; MCF 10A DNA re-replication, Hoechst nuclear intensity, 48 h; Potency, µM (doses to about 46.1 µM), without a hit: top-dose activity, positive = re-replication, actives largely listed as activators; hit rate 2.9% among 350,000; AID 624296; note: % of control where 0% means no effect; nearly all actives have a fitted effect of over 50% in size
SW480 rereplic: induces DNA re-replication in SW480 colon adenocarcinoma cells. SW480 DNA re-replication, Hoechst DNA content imaging, 48 h. Potency, µM (series often up to 46.1 µM), for inactives: top-dose re-replication activation, actives largely listed as activators. hit rate 1.8% among 340,000. AID 624297; note: % of control where 0% means no effect; nearly all actives have a fitted effect of over 55% in size
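SW480 cells exposed to compounds for 48 hr at 37 C, 5% CO2, then Hoechst-stained 40 min. Nuclear DNA content imaged by fluorescence scanning (405 nm excitation, 500-530 nm emission); re-replication scored as increased high-intensity nuclei.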
KB-V1 MDR tox: kills drug-selected multidrug resistant KB-V1 cells; KB-V1 MDR cells viability, CellTiter-Glo, 72 h; Potency, µM (series often up to 46.1 µM), hits mostly cytotoxic; hit rate 3.4% among 400,000; AID 1347076; note: % is set by controls: 0 for no effect and ±100 for the full control effect; nearly all actives have a fitted effect of over 60% in size
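KB-V1 MDR subline cells in DMEM (phenol-red free, 10% FBS) exposed to compounds in qHTS concentration series for 72 h at 37 degrees C. Viability read by CellTiter-Glo luminescence; concentration-effect curves fitted after normalization and correction.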
HT1080NT lethal: kills 2HG-producing HT-1080-NT fibrosarcoma cells; HT-1080-NT fibrosarcoma viability, CellTiter-Glo ATP luminescence, 48 h; Potency, µM (titrated, usually from 46.1 µM), without a hit: top-dose activity, negative = less viability, actives largely listed as cytotoxic; hit rate 1.6% among 360,000; AID 686970;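 note: NT is the 2HG producing partner of a matched IDH1 knockdown line; 0% = DMSO-treated cells and -100% = media-only wells without cells; nearly all actives have a fitted effect of over 55% in size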
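Fibrosarcoma NT cells, 750 per well in 5% FBS RPMI, were exposed to compound for 48 hours. Viability: CellTiter-Glo luminescence.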
* hit, by the source's call; i = inactive; ? = inconclusive; . = not tested or not shown; [ ] = another dose, or the depositor's remark. An excerpt weighted towards active compounds, which were near 7.9% of everything screened. Calls come from the whole dose curve; as a rule, active = well fitted curve in the direction sought with a large enough effect; inconclusive = small, poorly fitted or top-dose-only effect, or another doubt; inactive = no such curve, though single readings can be large; an effect the other way counts as inactive or inconclusive. Potency is the fitted concentration of half-maximal effect.

SMILES	HT1080 IDH1KD tx	KB-3-1 tox	MCF10A rerep	SW480 rereplic	KB-V1 MDR tox	HT1080NT lethal
Cc1c(Cl)cccc1-n1c(CCC(=O)O)ccc1-c1cccs1	.	i	.	.	i	.
O=C1NC(Cc2ccccc2)C(=O)Nc2ccc(Br)cc21 (centres undefined)	4%	i	1%	-7%	i	8%
CC(=O)Nc1ccc(OCC(O)CN2CCN(c3ccc(C)c(Cl)c3)CC2)cc1 (centres undefined)	-14%	i	-5%	-11%	i	-21%
COc1ccc(NC(=O)CCCN2C(=O)CN(C)C2=O)c(OC)c1	4%	i	-5%	?	i	-2%
COC(=O)[C@@]1(Cc2ccc(OC)cc2)[C@@H]2C(=CC(=O)[C@H]2CC(=O)C(=O)N2CCCC2)CN1C(=O)c1ccccc1	21µM*	9.2µM*	23µM*	?	?	?
COc1ccc(-c2nc3scc(CCNC(=O)c4cccc(Br)c4)n3n2)cc1	.	i	.	.	i	.
CC(C)(C)c1ccc(C(=O)Nc2ccc(S(=O)(=O)Nc3cnc4ccccc4n3)cc2)cc1	?	i	?	11%	i	?
Cc1ccnc2nc(C(=O)N3CCN(c4ccc(F)cc4)CC3)nn12	1%	?	-2%	3%	i	6%
O=C(NN=Cc1cccc2ccccc12)C(=O)NN=Cc1cccc2ccccc12	7%	?	2.3µM*	?	i	-2%
Cc1ccc(CN=Cc2[nH]c3ccc(Br)c(Cl)c3c2O)cc1	18µM*	i	4%	-9%	i	-24%
O=C(N/N=C/c1cccnc1)c1ccc([N+](=O)[O-])cc1	15%	i	-28%	-1%	i	9%
Cc1ccc(NC(=O)CCC(=O)NNC(=S)Nc2ccccc2)c(C)c1	0%	i	-2%	0%	i	7%
COc1ccc(-c2cc(C(F)(F)F)nc(S(=O)(=O)CCC(=O)N3CCOCC3)n2)cc1	3%	?	8.2µM*	?	?	3%
O=c1cc(N=Nc2ccc(Cl)cc2)[nH]c(=O)[nH]1	14%	?	3.7µM*	5.2µM*	i	1%
COc1cc(OC)cc(C(=O)N2CCN(Cc3ccccc3C(F)(F)F)CC2)c1	-29%	i	15%	7%	15µM*	-8%
Cc1cc(C)c(OCC(=O)Nc2cccc(O)c2)cc1C	-5%	i	-2%	-1%	i	-4%
COc1ccc2c(c1)c1nc3ccccc3nc1n2Cc1ccc(OC)c(OC)c1	?	i	8.2µM*	-3%	i	-27%
COc1ccc(OCC(=O)NNc2c3ccccc3nc3ccccc23)cc1	?	?	?	-3%	4.6µM*	-28%
O=C(NCCC1CCCCN1S(=O)(=O)c1ccccc1)C(=O)Nc1ccccc1F (centres undefined)	-17%	i	-4%	-123%	i	-13%
Cc1ccc(OCc2cc(C(=O)N3CCCC(C)C3)no2)cn1 (centres undefined)	-1%	21µM*	.	.	?	-1%
COc1ccc(CCN2C(=O)CC(C(N)=O)SC2=Nc2ccccc2)cc1OC (centres undefined)	-3%	i	4%	-2%	21µM*	0%
Cc1ccc(SC2CCN(C(=O)C3CCC(=O)N(C4CC4)C3)CC2)cc1 (centres undefined)	-3%	i	11%	26%	?	-1%
CCCN(CCC)S(=O)(=O)c1ccc(C(=O)NCc2n[nH]c(=S)n2-c2ccc(Cl)c(Cl)c2)cc1	-9%	i	?	8%	i	-10%
O=[N+]([O-])c1ccc(CSc2ncnc3ccccc23)cc1	-26%	i	7%	-14%	?	-2%
CCc1ccc(S(=O)(=O)NCc2ccc(C(=O)NCCN(Cc3ccccc3)C(C)C)cc2)cc1	16µM*	i	.	.	?	?

Assay outcomes (PubChem)
